The supplement of paper PMC3334620
The full ranking holds about 33,000 sequences; the median of “E-score (-0.5 to 0.5)” is about -0.011, and the highest 2% start at about 0.28. This excerpt belongs to a sample that is enriched for the highest values.

Each sequence was assayed against T1, Gcr1 (UniProt P07261) (assay: PBM E-score (8-mer binding enrichment) (E-score (-0.5 to 0.5)); higher = stronger / more preferred TF binding). Details: protein concentration: 100 nM; construct: GST-full length.
T1 sequence: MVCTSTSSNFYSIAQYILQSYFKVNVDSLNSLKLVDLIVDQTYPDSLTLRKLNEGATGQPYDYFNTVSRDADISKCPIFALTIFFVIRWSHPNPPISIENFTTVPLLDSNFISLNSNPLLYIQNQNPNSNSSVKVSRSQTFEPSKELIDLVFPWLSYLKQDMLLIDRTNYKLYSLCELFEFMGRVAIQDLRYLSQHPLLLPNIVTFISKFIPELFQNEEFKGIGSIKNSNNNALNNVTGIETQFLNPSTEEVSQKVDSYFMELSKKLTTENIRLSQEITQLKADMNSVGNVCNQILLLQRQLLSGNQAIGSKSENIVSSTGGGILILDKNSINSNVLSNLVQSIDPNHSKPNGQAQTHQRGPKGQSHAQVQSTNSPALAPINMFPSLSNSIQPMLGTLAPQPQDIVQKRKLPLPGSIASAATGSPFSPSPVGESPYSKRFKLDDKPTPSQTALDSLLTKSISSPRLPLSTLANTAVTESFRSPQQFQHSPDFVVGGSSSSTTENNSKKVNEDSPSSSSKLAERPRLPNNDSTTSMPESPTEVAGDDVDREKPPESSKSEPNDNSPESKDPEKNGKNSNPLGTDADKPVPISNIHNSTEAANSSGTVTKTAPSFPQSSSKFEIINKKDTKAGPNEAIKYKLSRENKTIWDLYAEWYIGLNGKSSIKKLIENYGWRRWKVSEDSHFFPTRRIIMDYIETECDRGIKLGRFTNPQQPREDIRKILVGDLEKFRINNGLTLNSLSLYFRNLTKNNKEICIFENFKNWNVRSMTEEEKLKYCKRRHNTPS
Description: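 Universal 'all 10-mer' protein binding microarrays (Agilent AMADID 015681) probed with GST-tagged S. cerevisiae TFs (full-length or DBD) made by in vitro transcription/translation (PURExpress), about 100-200 nM. Bound TF was detected with fluorescent anti-GST. Each ungapped 8-mer (which stands for itself and its reverse complement) is scored by the PBM enrichment score (E-score), a modified Wilcoxon-Mann-Whitney statistic from -0.5 to +0.5, computed with the Universal PBM Analysis Suite. Scale: above 0.35 generally sequence-specific binding.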

Sequence | PBM E-score
ATAATTAT | 0.297
AAGCATCA | -0.0253
AGGAGTCA | -0.0283
CGCCGCGC | 0.137
ATATTATG | 0.132
AACTTCCG | 0.267
AGGAACCT | 0.38
CCTGGGCA | -0.022
CAGGCGCC | 0.361
GATTCCAC | 0.382
CTGTTGGA | 0.103
ACGCAGAT | 0.151
GTAATTTA | 0.109
ACACGCAC | 0.0159
CGCGTCCA | 0.245
CACTTCCA | 0.312
ATTACAGG | 0.355
AGCGTCCA | 0.437
CGGTGCAC | -0.105
CCCGGTCC | -0.0935
ACGCTGCA | 0.0243
AGGCTGCG | 0.138
ACAAAGAG | -0.078
AACATCGC | -0.031
ATGTCCCG | -0.183

Sequence | PBM E-score
CTGGACGA | -0.0396
CCGATTCA | -0.00017
ATGGCGTC | 0.319
CAGCAGCC | 0.359
CCATCCAA | -0.121
CTGGCGGC | 0.265
ACTGCGTA | 0.062
AAGAACCT | 0.2
CCACTACC | 0.125
CTTCAGGA | 0.268
TACCCCGA | -0.036
CCCGGGAC | 0.21
ATCCAATC | 0.13
GTGCCCCA | -0.0431
CCCCAGAA | 0.288
CGTGCATC | 0.00547
ACTGGGTC | -0.0289
ACCTGTAT | 0.322
CGCATCGA | 0.0887
GAGGAAAC | -0.104
TACAGGTA | 0.0633
CGGGAGAC | 0.036
CGGGCAGC | 0.309
AACACCTT | -0.0171
GCCTTCTA | 0.131

Sequence | PBM E-score
CGGAAGCA | 0.0914
ATACCAAC | -0.00844
AGGGTGCG | 0.0402
CCTTGGCC | -0.327
AACAGTGC | -0.142
TAGCTGCA | -0.0344
CAACTTAC | -0.127
AAGCAGCT | 0.33
GAGGATGC | 0.423
AAGGTATC | 0.158
CGGGAAGA | 0.0397
GAGGAAGA | 0.171
AGGAACCA | 0.203
GACTGGAC | 0.0539
GTGGAAGA | 0.172
CCTGAGAG | -0.131
CCAGAATC | 0.245
ATACGTAC | -0.00136
AATGGAAC | 0.154
CGCAGAGC | -0.291
GGCAACCA | 0.374
CGGAATCC | 0.417
GCGATCCC | 0.0838
GCAGCTAA | 0.329
CGTGGGCC | -0.23

Sequence | PBM E-score
CGTGAACG | 0.0112
ACCGGATC | 0.0302
ACGAAGCC | 0.428
CCATCCAC | -0.0219
ATCCACTA | 0.369
AGATGCCA | 0.385
AGATCTGG | 0.00449
GACCATCC | -0.0793
GAGAACCC | -0.162
TGAGAAAA | 0.0932
CACCAGTC | -0.02
CTAAAGAC | -0.0627
AAAGCTGC | -0.123
GCGCTAAA | 0.232
AGTGGAGC | 0.32
CTCACACA | 0.1
CAGTACCA | 0.0486
AACCGGGT | 0.0617
CGCAGCTC | 0.09
GAGTGGCA | -0.0587
CGGTAGCC | 0.296
CGCTGAGC | 0.0119
ATCTATGA | -0.0683
GTTCTCCA | -0.137
GAGTCCTA | 0.0444

Sequence | PBM E-score
GCGGACTA | -0.12
TGGACCCA | 0.104
ACGCTTCG | -0.0461
CAGCTTGC | -0.267
GAGGAATC | 0.345
TGCATCCA | 0.182
GAAGCCCC | 0.381
AGTCCAAA | -0.0142
GAGCCCCA | 0.169
AGTGGAAG | 0.442
ATTTCGGG | 0.0915
CCATGGGC | 0.0107
GAACAACC | -0.0951
ACGTCCAA | 0.00712
ATAGTGAA | -0.116
AGGCTCCA | 0.263
CGTTCTAG | 0.0647
ACTGGAAT | 0.415
CCCCTCAA | -0.118
CTCCAATA | 0.075
AGAAGAAC | 0.13
CAAGCTAA | -0.177
GCGTCTCC | 0.317
CCTGGAAG | 0.0765
CGCAGCGC | 0.15

Sequence | PBM E-score
AGTAGCAT | -0.0355
GACACCCC | -0.0371
AGTGCCCA | 0.0254
AACTTCCT | 0.376
GACTAACC | -0.136
CAACCAAA | 0.313
AATAAGAG | 0.0844
ACACGCCG | 0.199
CAAAGTGG | 0.00098
TAGCGCCA | 0.181
CGGTATCC | 0.282
CGGCATAC | -0.113
CAACCAAG | 0.0892
GGCGCCTA | 0.385
GGACGCTA | 0.363
GGTTTCCA | 0.119
AGACGGAG | -0.0738
AGCTGCTA | 0.226
GTGACATA | 0.217
CGCCATAC | 0.127
GCGTCCAA | 0.372
AGCATAAT | -0.00272
CGCGGGGA | 0.0382
GGTGTTCA | 0.106
GCTGTAGA | -0.0143

Sequence | PBM E-score
GCGCCCAA | 0.18
AACGAGGG | 0.0827
TGCACCAA | -0.133
ACCGCTTG | -0.0218
ACCGAGTC | -0.306
ACTAAATC | 0.0396
AGAGGGGC | -0.044
AGGACGCG | 0.283
AAGCACCG | 0.0663
AGGTTGCA | 0.125
CGACGCCA | 0.157
AACGCCTC | -0.0454
GATAACCC | -0.017
ACGACGCG | 0.0493
TCACTAAA | 0.134
GGTGGTCA | -0.132
CCTACTAC | -0.0926
GGCACCAC | 0.249
CGCTTTCA | -0.00233
CAGATAGA | 0.0277
TCCACAAA | 0.288
TCCTGTAA | 0.354
CGGGCTGC | 0.234
AACCAGAC | -0.0315
AGTGGCAC | 0.15

Sequence | PBM E-score
GGGTTCCA | 0.419
GGAGCCAA | 0.33
CCGGACGG | -0.116
GTGTTCCA | 0.112
AATGCTCT | -0.112
GTCCACAA | 0.224
GAATGCGC | 0.164
AGGCAGCG | 0.0171
ATACTGGC | 0.161
ATGGAACA | -0.0319
AGCATCCC | 0.33
ATTCCACA | 0.247
CCATAGGC | -0.00913
CTCTATTA | 0.154
ACAGCTTA | -0.0153
ATTCAGGG | 0.123
ACTGGATC | 0.316
GAAGTCAC | 0.00882
AGACCGAA | -0.18
ACAGCTTC | 0.345
AACTTCCA | 0.349
CGTAAGAG | -0.199
CCACTAAG | 0.374
AGGCTCGC | -0.213
GTCACCAA | 0.0813

Sequence | PBM E-score
GGTATCGA | 0.00098
GAGATGCC | 0.158
GCTTCTAA | 0.116
TGGCGCCA | 0.37
AAGGAATC | 0.26
GAGGACGA | -0.0483
GGGGATAC | 0.0984
AAAGCCAC | 0.0178
ACGCGCCC | 0.352
TGAACCCA | 0.0317
GATCCCCA | 0.28
ACAGACAT | -0.144
AAAAGTAA | 0.157
CTGGATCA | -0.0687
GAGCGAAC | -0.28
ACAAGATA | 0.102
AGCAGGAC | -0.0439
CCGGACGC | 0.31
ACGGCTCT | -0.00284
CCTTCCAC | 0.208
AGCCACAA | 0.15
